Source: PubChem BioAssay (several laboratories)
A selection: hits, their analogues and other compounds. The true share with any hit is near 2.2%.
aSyn 5UTR inh: MLPCN primary screen, SNCA 5' untranslated region; alpha-synuclein 5'UTR reporter, inhibitor activity; inhibition, % (tested at 7.5 µM); 0.82% of 300,000 active; in the data active = inhibition above about 60%;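 note: H4 neuroglioblastoma cells stably carrying SNCA 5'UTR luciferase fusion; 0% = DMSO wells and 100% = positive control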
Ba/F3 V617F tox: reduce viability of Ba/F3 cells dependent on JAK2V617F. AID 1446. Ba/F3 EpoR-JAK2V617F viability, ATP luminescence. inhibition, % at 5.6 µM. 1.1% of 220,000 active;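 active = inhibition above the campaign mean plus 3 SD over all tested compounds, cut at about 24% in these data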;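 note: cytokine-independent growth of Ba/F3 cells driven by EpoR plus mutant JAK2; 0% = DMSO-treated cells and 100% = JAK inhibitor I control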
APP transl inh: APP translation inhibition; AID 1285; inhibition, % at 2 µM; SH-SY5Y APP 5'UTR-luciferase reporter, luminescence; 0.82% of 190,000 active;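 active = inhibition above a set limit, derived from the sample mean plus 3 SD, cut at about 45% in these data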
IEC-6 tox: IEC-6 cytotoxicity, counter-screen for KLF5 inhibitors; luminescence viability; 0.78% of 290,000 active; AID 1825; inhibition, % at 5 µM; in the data active = inhibition above about 22%;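 note: 0% = plate median of test compound wells and 100% = cytotoxic reference compound wells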
KLF5 inhibitor: suppresses KLF5 promoter-driven expression; inhibition, % at 5 µM; DLD-1 KLF5 promoter-luciferase reporter, luminescence; 0.23% of 290,000 active;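 active = inhibition above a per-plate limit of that plate's mean compound inhibition plus 3 SD, cut at about 60% in these data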;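 note: 0% = DMSO wells and 100% = LY294002 at 200 µM; higher means less KLF5 promoter-driven luciferase light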
BaF3 tox: reduces parental Ba/F3 cell viability, JAK2V617F counter-screen; 1.1% of 220,000 active; AID 1486; CellTiter-Glo ATP luminescence; inhibition, % at 5.6 µM;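 active = inhibition above a per-campaign cutoff, the mean inhibition of all tested compounds plus 3 SD, cut at about 27% in these data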;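 note: 0% = DMSO wells and 100% = JAK Inhibitor I control wells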
BaF3 parental 2: reduces parental Ba/F3 viability, JAK2V617F counter-screen; inhibition, % at 5.6 µM; shares compounds with Ba/F3 V617F tox; AID 1520; 31% of 580 active; CellTiter-Glo luminescence; cells kept alive by added IL-3;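 active = cell growth inhibition above the hit limit set in the earlier mutant JAK2 cell screen, cut at about 27% in these data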;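 note: plate controls were DMSO-treated cells for no effect and JAK Inhibitor I control wells for full effect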
JAK2V617F conf: confirmation: loss of viability in JAK2V617F-dependent Ba/F3 cells. shares compounds with Ba/F3 V617F tox. Ba/F3 EpoR-JAK2V617F viability, CellTiter-Glo luminescence. inhibition, % at 5.6 µM. 66% of 580 active. AID 1521;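 active = mean inhibition above the hit cutoff derived in the earlier primary screen, cut at about 25% in these data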;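 note: 0% = DMSO-treated cells and 100% = JAK inhibitor I control wells; higher means lower luminescence from reduced cell ATP and viability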
* marks the source's active call; other numbers are inactive results; . = not tested or not shown.

SMILES	aSyn 5UTR inh	Ba/F3 V617F tox	APP transl inh	IEC-6 tox	KLF5 inhibitor	BaF3 tox	BaF3 parental 2	JAK2V617F conf
COc1cccc(/C=N/NC(=O)c2c(C)nc3ccc(Br)cn23)c1O	71.0*	24.4*	61.1*	6.2	49.4	6.7	62.1*	65.6*
COc1ccc(-c2cnnc(N/N=C/c3ccc(O)c(O)c3)n2)cc1	-90.2	46.7*	-11.5	-0.1	14.4	10.9	83.0*	99.6*
O=C(NNC(=S)Nc1ccc(Cl)c(Cl)c1)c1ccccn1	68.0*	31.6*	30.9	6.5	49.9	4.2	51.0*	47.2*
COC(=O)[C@@]1(Cc2ccc(F)cc2)[C@H]2c3cc(C(=O)N4CCCC4)n(CCCNc4ncc(C(F)(F)F)cc4Cl)c3C[C@H]2CN1C(=O)c1ccccc1	18.5	.	.	-6.7	0.2	.	.	.
COCCCNC(=O)Cn1cc(/C=C(\C#N)C(=O)NC2CCCC2)c2ccccc21	11.2	.	.	-2.3	-36.8	.	.	.
CC1CCN(S(=O)(=O)c2ccc(C(=O)N3CCOCC3)cc2)CC1	7.2	.	.	1.7	-30.9	.	.	.
COc1ccc(OCC(O)Cn2c(=N)n(CCN3CCCCC3)c3ccccc32)cc1 (centres undefined)	.	34.2*	14.9	0.9	-23.7	14.2	-0.3	19.6
CCOc1cc(S(=O)(=O)n2ccc(C)n2)ccc1Br	-6.8	30.3*	10.7	1.6	-7.2	13.2	-7.9	-2.8
COc1ccccc1NC(=O)Nc1nc(CC(=O)Nc2ccc(N(C)C)cc2)cs1	-31.7	.	.	.	.	.	.	.
O=S(=O)(Nc1ccccc1C(F)(F)F)c1ccc(-c2ccccn2)s1	-6.4	.	.	-0.8	-30.2	.	.	.
O=S(=O)(c1cnc(Cl)c(Cl)c1)N1CCc2ccccc21	-29.7	25.3*	.	-2.3	-11.8	-2.9	-6.3	58.7*
Cc1[nH]c2ccccc2c(=O)c1C(=O)/C=C/c1ccccc1	-280.5	58.7*	.	12.1	1.8	-4.8	20.0	96.1*
COC(=O)CC1C(=O)NCCN1Cc1cn(-c2ccc(C)cc2)nc1-c1cccc(C)c1 (centres undefined)	-36.7	1.1	-14.9	3.7	5.5	3.1	.	.
CCCc1nc2n[nH]c(N)c2c2c1CCCC2	42.7	24.9*	-14.4	2.8	-1.8	3.2	-0.8	38.8*
COc1ccc(S(=O)(=O)NCCc2c[nH]c3ccc(C)cc23)cc1	-0.4	.	.	3.0	-30.1	.	.	.
CS(=O)(=O)c1ccc(Cl)c(NC(=O)COC(=O)COc2ccc3c(c2)CCC3)c1	-21.5	.	.	.	.	.	.	.
CCOc1cc(S(=O)(=O)n2ccnc2)ccc1Br	-6.1	1.6	1.3	1.4	-22.5	5.3	.	.
Cc1ccccc1OCC(O)Cn1c(=N)n(Cc2ccccc2)c2ccccc21 (centres undefined)	113.2*	47.6*	.	5.6	-15.1	17.2	20.9	52.7*
CCN(Cc1ccccc1)C(=O)c1c(-c2ccccc2Cl)noc1C	2.1	.	.	-5.0	-33.0	.	.	.
O=C(NCc1ccccc1Cl)C1CCC(CNc2nc(=S)[nH]c3ccccc23)CC1 (centres undefined)	16.6	-0.3	-3.7	-1.1	-14.8	7.6	.	.
O=S(=O)(c1cnc(Cl)c(Br)c1)N1CCc2ccccc21	29.6	27.7*	.	-4.7	-16.1	-0.4	-0.5	58.4*
CC(C)c1ccc2[nH]c3nc(SCC(=O)N4CCOCC4)nnc3c2c1	-32.5	0.3	-14.7	-1.9	-46.2	5.8	.	.
NC1=NC2(CCCCC2)N(c2ccc(F)cc2)C(N)=N1	4.6	23.5*	4.1	-5.2	-31.4	11.1	-4.1	32.7*
CC(C)Oc1ccc(C(=O)NCCCNC(=O)c2cccnc2)cc1	6.8	.	.	4.9	-16.6	.	.	.
CCOc1cc(C(=O)Nc2ccc(N3CCN(S(C)(=O)=O)CC3)cc2)cc(OCC)c1OCC	6.6	100.3*	-3.9	-4.7	-11.4	4.7	-0.9	7.2
SMILES	aSyn 5UTR inh	Ba/F3 V617F tox	APP transl inh	IEC-6 tox	KLF5 inhibitor	BaF3 tox	BaF3 parental 2	JAK2V617F conf
COc1ccccc1S(=O)(=O)n1cc(Cc2ccccc2)c(N)n1	.	99.7*	-0.3	-0.2	-23.0	0.8	-6.6	-5.3
COCc1[nH][nH]c(=O)c1C=Nc1ccc(C(F)(F)F)cc1	-7.2	-1.6	2.5	-7.8	-4.8	5.5	.	.
Cc1csc(NC(=O)c2cc3c(s2)CCCC3)n1	29.2	5.8	-164.6	9.0	-42.6	8.2	.	.
COc1ccc(N2CC(NC(=O)N3CCN(C(=O)c4ccco4)CC3)CC2=O)cc1OC (centres undefined)	3.9	.	.	.	.	.	.	.
O=C1CCCC/C1=C/Nc1cccc(C(F)(F)F)c1	-31.9	-1.1	3.6	-2.3	-5.8	5.3	.	.
O=C(Nc1ccccc1)c1cnc2ccccc2n1	-116.0	102.6*	-51.1	19.4	-26.7	9.5	-0.8	-3.9
O=C1OC(/C(=C\Nc2cc(Cl)ccc2O)[N+](=O)[O-])c2ccccc21 (centres undefined)	-102.1	45.9*	-43.2	-2.6	6.5	13.1	4.2	55.9*
COc1ccc(C2c3ccc4ccccc4c3Oc3ncn(CCCO)c(=N)c32)cc1OC (centres undefined)	-10.7	81.3*	.	5.7	-1.3	0.8	0.1	8.2
CCCCCN(C(=O)CCC(=O)OCc1ccc(C(C)C)cc1)c1c(N)n(CCCC)c(=O)[nH]c1=O	20.0	.	.	.	.	.	.	.
COc1ccc(-c2csc(Nc3ncccc3C)n2)cc1OC	-172.0	1.9	-31.0	3.3	-102.7	3.9	.	.
Cc1cc(C)nc(N(C#N)CCOc2ccccc2)n1	11.3	54.1*	10.5	-1.4	-11.2	17.9	9.5	17.6
Cc1cccnc1CCNCc1c(C(=O)N2C[C@@H](C)O[C@@H](C)C2)nc2ccc(Cl)cn12	4.4	.	.	-8.3	-29.4	.	.	.
Cc1cccnc1Nc1nc(-c2ccc(O)c(O)c2)cs1	-231.6	80.5*	-39.3	14.3	-176.3	24.7	24.5	92.6*
CCOC(=O)C1CCCN(Cc2cc(=O)oc3cc(C)ccc23)C1 (centres undefined)	-75.5	-0.4	-25.3	-10.4	-13.2	3.8	.	.
O=C(O)c1ccc(N/N=C/c2ccc(-c3ccc(Cl)cc3Cl)o2)cc1	-62.3	30.5*	.	10.7	16.2	12.6	45.1*	33.4*
CN(C)/C=C(\c1cnc(Cl)s1)S(=O)(=O)c1ccccc1	-26.7	-3.8	11.6	-1.9	-2.1	-0.4	.	.
C=CCN(C(=O)CCC(=O)Nc1cc(C)on1)C(C(=O)NC1CCCC1)c1ccc(C)cc1 (centres undefined)	10.4	.	.	2.0	-7.3	.	.	.
CCC(C)c1ccc(OCc2ccc(C(=O)OC)o2)cc1 (centres undefined)	9.2	-3.0	.	1.5	-169.0	-3.5	.	.
C=CC[n+]1c(-c2ccc(Cl)cc2Cl)csc1Nc1c(C)n(C)n(-c2ccccc2)c1=O	13.6	1.5	19.2	12.8	-9.5	3.0	.	.
CN(c1ccccc1)S(=O)(=O)c1cccc(C(=O)NCCc2ccc(O)c(O)c2)c1	6.8	32.5*	-4.2	11.7	-9.2	6.9	3.6	66.8*
O=C(N/C(=C\c1ccccc1)C(=O)N1CCOCC1)c1cccc(Br)c1	-4.5	.	.	3.6	-2.0	.	.	.
CC(=O)c1ccc(OCCCC(=O)NCCc2ccccc2)cc1	-12.2	.	.	2.1	-20.4	.	.	.
Cc1cc(C)nc(/N=C(\N)Nc2ccc(OCc3ccccc3)cc2)n1	12.5	34.1*	6.2	8.3	-87.2	11.3	4.6	38.9*
CCN(CC)S(=O)(=O)c1cccc(-n2c(O)c(C=Nc3ccccc3C(=O)O)c3ccccc3c2=O)c1	-57.6	26.2*	.	16.9	-20.6	9.8	9.3	54.7*
COc1cc(C(c2nnnn2C2CCCC2)N2CCN(C(=O)c3ccco3)CC2)cc(OC)c1OC (centres undefined)	3.4	.	.	4.6	-4.7	.	.	.
